From ChEMBL document CHEMBL4513216, “Probing the Open Global Health Chemical Diversity Library for Multistage-Active Starting Points for Next-Generation Antimalarials” (ACS Infect Dis, 2020)
Screen size: about 68,000 compounds; about 2,700 (4%) showed an effect of 50% or more. What follows is part of a selection rich in strong results, with near analogues and random picks from the rest.

system: Plasmodium berghei; experiment: Screen against P. berghei liver stage (PbLuc), transformed with Luciferase, at 2uM; assay type: functional, HepG2; details: tested at 2 uM

Row | Compound | INHIBITION [%]
1 | Cn1ccc(C(=O)N2CCC3(CCN3c3ncccn3)C2)n1 (centres undefined) | 53.38
2 | c1ccc(-c2cc(CNCCCC3CCOC3)c3nnnn3c2)cc1 (centres undefined) | 22.81
3 | CN(C)Cc1nn(C)c2c1CCN(C(=O)CC1CC1)C2 | -1.31
4 | NCC1(c2cccc(C(F)(F)F)c2)CCC1 | 39.97
5 | Cc1ccc(C(=O)N(Cc2cccc(F)c2)C2CC2)c(=O)[nH]1 | 63.46
6 | CCn1ccnc1CN1CCN(Cc2ccc(C#N)cc2)CC1 | 71.23
7 | CN(C)CC1(O)CCCN(c2noc(-c3ccccc3)n2)CC1 (centres undefined) | 12.55
8 | CS(=O)(=O)N1C[C@H]2CC[C@@H](C1)N(C(=O)CCc1n[nH]c3c1CCCC3)C2 | -4.58
9 | CS(=O)(=O)c1ccc(Cl)c(NC(=O)NCCC2=CCCCC2)c1 | 36.66
10 | CNC(=O)[C@@H]1C[C@H](N)CN1S(=O)(=O)c1cc(Cl)c(Cl)s1 | 18.19
11 | CC(=O)c1ccc(-c2cnn(CC(=O)Nc3ccnn3C)c2)nc1 | 59.56
12 | COCCSCC(=O)NCc1ccc(N(C)C)cc1 | 47.04
13 | Cc1cc(F)ccc1NC(=O)Cn1cc(C(=O)O)ccc1=O | 55.39
14 | O=C(c1ccoc1)N1CC[C@H]2OCC[C@@]2(COc2ncccc2F)C1 | 30.79
15 | C1CCN(CCN2CCCCC2C2OCCO2)CC1 (centres undefined) | -26.04
16 | Cc1cnc(CN2CCN(c3ccc4nncn4n3)C(C)C2)cn1 (centres undefined) | 6.12
17 | CC(C)c1nc(C2CCCN(C(=O)c3ccc4[nH]cnc4c3)C2)no1 (centres undefined) | 33.91
18 | O=C(N1CCCC1)N1CCOCC2(CCN(Cc3cccs3)C2)C1 (centres undefined) | 25.31
19 | COc1cc(N2CCC3(CC2)CCN(c2cccnc2)C3=O)ncn1 | 2.72
20 | Cc1cn(CC(=O)Nc2cc(C(C)(C)C)nn2C)cn1 | 53.66
21 | CCn1ncc2c1C(COCC1CC1)N(Cc1ccccn1)CC2 (centres undefined) | 1.74
22 | CN1CCC2(CC1)CN(C(=O)c1cccc3cccnc13)CCN2C | 9.11
23 | COc1ccc2nnc(CCC(=O)Nc3nc4c(s3)CCCCC4)n2n1 | 48.59
24 | O=C(c1cccc(C2CCNC2)c1)N1CCC(c2ccncc2)CC1 (centres undefined) | -0.41
25 | CCOCCC(=O)N1CCc2cccc(S(=O)(=O)N3CCOCC3)c2C1 | 23.82
26 | O=C(Cc1ccccc1F)N1CCN(C(=O)c2ccoc2)CC1 | -24.79

Row | Compound | INHIBITION [%]
27 | COc1ccc(CC(=O)N2CCCC(Cn3cc(CN)nn3)C2)cc1 (centres undefined) | 12.43
28 | Cc1cc(C)c2cc(C(=O)N3CCNC(=O)C3)[nH]c2c1 | 19.48
29 | COc1ccc(-c2cc3nn(CC(=O)NC(C)C)c(=O)n3c(C)n2)cc1 | 22.96
30 | Cc1cccc(CN(Cc2ccc(C)o2)C2CC(C)(C)NC(C)(C)C2)n1 | 29.73
31 | CCn1cncc1Cn1cccc(C(F)(F)F)c1=O | 10.1
32 | CCc1nc(C2CCCN(C(=O)c3ccc4[nH]cnc4c3)C2)no1 (centres undefined) | 52.52
33 | Cc1nnc(CSCc2ccc(OCC(F)(F)F)nc2)o1 | 8.78
34 | CCC(O)CN1CCN(C(=O)c2ccc(Cn3cccc3)cc2)CC1 (centres undefined) | -25.46
35 | CC(C)C(C(=O)N1CCC(Nc2cccnn2)CC1)n1cncn1 (centres undefined) | -12.48
36 | CN1CCc2c(C#N)c(NCc3cccnc3)n3cnnc3c2C1 | -48.47
37 | O=C([C@H]1C[C@@H]2[C@@H](C1)OCCN2CC1CC1)N1CCCC1 | -1.29
38 | CS(=O)(=O)N1CCOCC2(CCN(Cc3ccc[nH]3)CC2)C1 | -14.21
39 | Cc1noc(C)c1CN1CCn2c(COC(C)C)nnc2C1 | 40.71
40 | COCCOCC(=O)Nc1ccc(C)cc1F | 11.28
41 | Cc1cn(CC(=O)Nc2cc(C(C)C)nn2C)cn1 | 5.93
42 | Cn1ccnc1CN1CCN(Cc2ccc(C#N)cc2)CC1 | -19.95
43 | CCN(CC(=O)N(C)C)C(=O)c1ccc(-c2nc(C)cs2)cc1 | 53.81
44 | O=C1CN(Cc2ccc3ccccc3n2)CCN1C1CCCC1 | -34.37
45 | CCN(C)c1ncc2c(c1C(=O)O)CCN(C1CCOC1)C2 (centres undefined) | 54.13
46 | CCN(C)S(=O)(=O)N1CCC(C(O)c2ccc(F)cc2)CC1 (centres undefined) | 52.98
47 | O=C(c1ccc(=O)[nH]n1)N1CCc2ccccc21 | 54.52
48 | CNC1CCN(C2CCN(c3ccc(-c4ccco4)cc3)CC2)CC1 | 7.67
49 | CC(CN1CCCC1=O)NC(=O)c1ccc(C(F)(F)F)[nH]c1=O (centres undefined) | -85.12
50 | CCCNc1cc(-c2c[nH]nc2C2CCN(C(=O)C3CCC3)C2)ccn1 (centres undefined) | 87.38
51 | CN1CCN(C(=O)N2CCCC2)Cc2cccnc21 | 52.3
52 | Cn1cc(N2CCN(c3ccc(C#N)c(Cl)c3)CC2=O)cn1 | 52.3

Row | Compound | INHIBITION [%]
53 | Cc1nccc(NCc2cncc3c2CCN(CC2CCOC2)C3)n1 (centres undefined) | 22.23
54 | CCN(CC)C(=O)CN(C)CCn1nc2ccccn2c1=O | 8.88
55 | CN1Cc2c(C(=O)NC3CCCCC3)ncn2-c2ccccc2S1(=O)=O | -2.38
56 | O[C@@H]1CC(CNCC2CC2)(COc2cccnc2)C[C@@H]1O (some centres undefined) | 39.62
57 | COCC(=O)N1CCc2cccc(S(=O)(=O)N3CCOCC3)c2C1 | 13.24
58 | O=C(NCc1cccnc1)[C@@H]1CC[C@@H]2[C@@H](CCN2c2ncc(F)cn2)O1 | 12.7
59 | COc1ccc(C2CC(=O)NCc3nc4ccccn4c32)cn1 (centres undefined) | 54.3
60 | CN(C)c1cc(CNC(=O)c2ccccc2S(C)(=O)=O)ccn1 | -33.95
61 | O=C(NC1CC1)c1ccc2ccc(N3CCN(CC4CC4)CC3)n2c1 | -36.7
62 | CCc1ccc(CN2CCN(c3cccc(OC)c3)C(=O)C2)nc1 | -18.92
63 | Cc1nn(C)c(C)c1C1CCCN1Cc1nc(C2CC2)no1 (centres undefined) | -38.96
64 | CCCS(=O)(=O)c1ncc(CN2CCC(C)CC2)n1CC1CCCO1 (centres undefined) | 70.81
65 | Cn1cccc1C(=O)NS(=O)(=O)c1cnn(-c2ccccc2F)c1 | 25.21
66 | Cn1cc(C2COC3(CCN(C(=O)Cc4ccccc4)CC3)C2)cn1 (centres undefined) | 2.27
67 | CN1CCOC(CNCc2csc(C3CCCC3)n2)C1 (centres undefined) | 60.71
68 | COc1ccc2c(ccn2CCCN)c1 | -19.92
69 | CC(=O)N(Cc1noc(C)n1)C1CCN(Cc2ccccc2C#N)C1 (centres undefined) | -21.31
70 | CC(C(=O)NCc1ccnc(N2CCOCC2)c1)n1cccn1 (centres undefined) | -7.02
71 | CC(C1CC1)N(C)C(=O)CCn1cccn1 (centres undefined) | 31.51
72 | Cn1cc(-c2cc(C(F)F)n3nc(CCC(=O)O)nc3n2)cn1 | 48.58
73 | CC(=O)c1cc(C(=O)NC2(c3ccccc3)CCC2)n(C)c1 | 10.43
74 | COCCc1noc(CN2CCCCC2Cn2cc(C)cn2)n1 (centres undefined) | 3.3
75 | CC(C(=O)NCc1ccnc(N2CCCC2)c1)n1cccn1 (centres undefined) | 17.12
76 | CCc1nc(C2CCCN(C(=O)c3ccc(OC(C)C)nc3)C2)no1 (centres undefined) | 54.92
77 | CNC(=O)Nc1cc(-c2ccccc2C)nn1CCO | -3.51
78 | Cc1cnn(CC2CCCN2Cc2ncc(-c3ccc(F)cc3)o2)c1 (centres undefined) | 10.52

Row | Compound | INHIBITION [%]
79 | Cc1cc(C)cc(N2CC(c3nnc(N)s3)CC2=O)c1 (centres undefined) | 35.41
80 | O=C(Nc1ccccc1Oc1cccc(F)c1)NC1CCS(=O)(=O)C1 (centres undefined) | 11.88
81 | C=Cc1ccc(C(=O)N2CCCC(Nc3ccccc3)C2)cc1 (centres undefined) | 43.86
82 | CN(C)C1CC2(CCN(C(=O)c3csnn3)CC2)c2ccccc21 (centres undefined) | 24.51
83 | COc1ccc2cc(C(=O)N3CCCC(n4ccnc4C)C3)[nH]c2c1 (centres undefined) | -47.33
84 | CSCCCN1CCCC1c1noc(C)n1 (centres undefined) | -8.84
85 | Cc1cc(CN(C)C(=O)NCc2ccco2)no1 | 66.88
86 | COc1ccc(C)cc1CN1CCn2cccc2C1C (centres undefined) | 23.27
87 | CS(=O)(=O)CCN(CC1CCCO1)C1CCCC1 (centres undefined) | 56.53
88 | CN(C)c1cc(CNC(=O)Nc2cccnc2N2CCCC2)ccn1 | -43.4
89 | CC(=O)N1N=C(c2cccs2)OC1C(=O)Nc1ccc(C(C)C)cc1 (centres undefined) | 19.09
90 | COCCSCC(=O)NCc1ccc(N(C)C)nc1 | 1.8
91 | CCN1c2ccc(-c3cncn3CC(=O)NC(C)(C)C)cc2CC1C (centres undefined) | 51.57
92 | CN(C)C(=O)c1cccc(CCNS(=O)(=O)c2ccccc2)c1 | 49.08
93 | C=Cc1ccc(C(=O)N2CCCC(Nc3ccc(OC)cc3)C2)cc1 (centres undefined) | 19.42
94 | NC(=O)C(NC1CCN(Cc2ccc(F)cc2)CC1)c1ccccc1 (centres undefined) | -15.03
95 | CCN1CCc2c(cccc2NC(=O)CN(C)C2CCSC2)C1 (centres undefined) | 49.21
96 | CC(=O)N1CCCC(c2ccnc(Nc3cnccn3)n2)C1 (centres undefined) | -39.95
97 | COc1ccc(CNC(=O)N2CCCC(Nc3ccccc3)C2)cn1 (centres undefined) | 17.48
98 | CN(C)CC1CN(Cc2coc(-c3ccc(Cl)cc3)n2)CCO1 (centres undefined) | 35.23
99 | CNC(=O)CS(=O)(=O)NC1CCC(C)CC1 (centres undefined) | 7.46
100 | COCCn1cnc(-c2nc(C(=O)N3CCOCC3)c3ccccn23)c1 | 11.37
101 | COCC(=O)N(CCC(=O)OC)CC1CCCO1 (centres undefined) | 10.4
102 | Cn1cnc(S(=O)(=O)N2CC3(CCN(CC4CC4)C3)C2)c1 | 35.84
103 | Cc1ccc(C)c(OCc2cc(C(=O)N(C)Cc3cnn(C)c3)no2)c1 | 28.17
104 | O=C(CSc1ccc(F)cc1)NS(=O)(=O)c1ccc2c(c1)OCCO2 | 13.91
